In PubChem BioAssay:
Activity calls are given as the source filed them.

Legend:
Albumin (Bos taurus) = Albumin (Bos taurus) (UniProt P02769); assay: compounds binding labelled BSA control protein – biochemical, small-molecule microarray, Alexa647 label, 635/667 nm fluorescence, artefact control for SMM control protein annotation, profiling panel (AID 1118); conditions: BSA-A647 binding, fluorescence 635 nm, higher = more signal;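 further: score merges 667 nm emission intensity and signal-to-noise per printed compound spot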
Chain of Albumin (Bos taurus) (P02769 whole entry, looked up): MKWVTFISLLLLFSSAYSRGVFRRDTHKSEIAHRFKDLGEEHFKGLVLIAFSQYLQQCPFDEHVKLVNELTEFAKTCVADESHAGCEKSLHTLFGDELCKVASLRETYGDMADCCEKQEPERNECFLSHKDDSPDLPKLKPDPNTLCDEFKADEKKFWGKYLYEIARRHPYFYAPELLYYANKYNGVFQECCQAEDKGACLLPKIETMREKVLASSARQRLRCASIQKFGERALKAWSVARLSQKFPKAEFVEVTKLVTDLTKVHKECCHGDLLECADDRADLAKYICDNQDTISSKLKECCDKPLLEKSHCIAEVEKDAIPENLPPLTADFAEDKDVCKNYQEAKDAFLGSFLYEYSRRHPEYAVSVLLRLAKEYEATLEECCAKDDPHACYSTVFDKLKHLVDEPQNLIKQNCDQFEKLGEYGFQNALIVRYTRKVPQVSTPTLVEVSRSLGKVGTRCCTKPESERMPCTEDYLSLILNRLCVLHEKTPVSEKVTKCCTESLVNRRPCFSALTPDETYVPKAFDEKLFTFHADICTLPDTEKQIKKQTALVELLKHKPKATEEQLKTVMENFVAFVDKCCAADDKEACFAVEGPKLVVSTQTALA

[1] = probe aXIP binding to arrayed compounds – biochemical, NeuroSMM set, 635/667 nm fluorescence, primary screen (AID 1119); conditions: small-molecule microarray, higher = more signal, called active from +8 up or from −8 down;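 further: probe is the protein aXip251-270 applied at 1 µg/mL to compound-printed slides; binding of probe to printed compounds measured as 667 nm fluorescence plus signal to noise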
[2] = probe aNOTCH3 binding on compound microarray – biochemical, small-molecule microarray, 635/667 nm fluorescence, primary screen (AID 1120); conditions: higher = more signal;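 further: probe is a biotin-tagged antibody raised against NOTCH3 rather than NOTCH3 protein; score merges spot fluorescence near 667 nm with spot signal to noise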
[3] = probe aNOTCH2 binding on compound microarray – biochemical, small-molecule microarray, 635/667 nm fluorescence, primary screen (AID 1121); conditions: higher = more signal;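 further: score merges feature fluorescence read at 667 nm with its signal to noise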
[4] = molecular target: Carbonic anhydrase 2 (Homo sapiens) (UniProt P00918); assay: compounds binding carbonic anhydrase 2 – biochemical, small-molecule microarray, Alexa647-labelled CAII, profiling panel (AID 1122); conditions: CAII-A647 binding fluorescence, higher = more signal
[5] = COS7 lysate on small-molecule microarray, probe aHis, 635 nm (AID 1123); conditions: COS7 cell lysate, fluorescence, higher = more signal;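 further: z-score combines 667nm fluorescence intensity with signal-to-noise per printed compound spot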
[6] = probe aLAP1 signal on lysate-treated microarray – cell lysate, small-molecule microarray, COS7 lysate, primary screen (AID 1124); conditions: probe aLAP1, fluorescence, higher = more signal;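 further: lysate comes from COS7 cells expressing LAP1 and is applied at 0.3 µg/mL; score merges spot fluorescence near 667 nm with signal-to-noise over triplicate slides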
Sam68 (KHDRBS1) = assay: compounds binding KHDRBS1 protein – biochemical, small-molecule microarray, 635 nm fluorescence, primary screen (AID 1125); conditions: higher = more signal;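 further: score merges 667 nm channel intensity with signal to noise over triplicate slides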
[7] = test system: Chordin-like protein 2 (CHRDL2); assay: compounds binding chordin-like 2 – biochemical, small-molecule microarray, 635 nm fluorescence, primary screen (AID 1126); conditions: fluorescence 635 nm, higher = more signal;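 further: printed compound slides probed with Chrdl2 protein at 4 µg/mL for 1 h at 4 C; score merges 667 nm emission intensity with signal to noise over three replicate slides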
[8] = molecular target: Concanavalin-A (Canavalia ensiformis) (UniProt P02866); assay: compounds binding concanavalin A lectin – biochemical, small-molecule microarray, Alexa647 label, 635 nm, artefact control for SMM control protein annotation, primary screen (AID 1127); conditions: ConA-A647 binding fluorescence, higher = more signal;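 further: z combines 667 nm emission intensity with signal-to-noise across three replicate slides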
Chain of Concanavalin-A (Canavalia ensiformis) (P02866 whole entry, looked up): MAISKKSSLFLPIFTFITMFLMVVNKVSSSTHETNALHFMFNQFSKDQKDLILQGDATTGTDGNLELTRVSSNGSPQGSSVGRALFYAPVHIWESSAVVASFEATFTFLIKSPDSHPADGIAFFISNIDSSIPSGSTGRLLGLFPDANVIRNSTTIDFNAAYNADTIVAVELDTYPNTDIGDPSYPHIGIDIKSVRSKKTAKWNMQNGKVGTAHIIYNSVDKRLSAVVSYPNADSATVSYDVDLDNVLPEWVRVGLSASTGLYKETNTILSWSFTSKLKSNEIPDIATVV

[9] = compounds binding Alexa647 anti-His antibody – biochemical, small-molecule microarray, 635 nm fluorescence, artefact control for SMM control protein annotation, primary screen (AID 1128); conditions: higher = more signal;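 further: score merges feature fluorescence with signal-to-noise for each printed compound spot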
[10] = test system: Human papillomavirus type 1a E7 protein (residues 1-88); assay: HPV1a E7 small-molecule binders, primary screen, biochemical, small-molecule microarray, residues 1-88, 635 nm (AID 1129); conditions: small-molecule microarray binding, fluorescence 635 nm; higher = more signal
[11] = molecular target: Focal adhesion kinase 1 (Homo sapiens) (UniProt Q05397); assay: PTK2 protein binding on printed compound slides – biochemical, small-molecule microarray, 635/667 nm fluorescence, BSA, DTT, primary screen (AID 1130); conditions: 635 nm fluorescence, higher = more signal;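 further: composite of spot emission at 667 nm and signal to noise over triplicate slides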
Chain of Focal adhesion kinase 1 (Homo sapiens) (Q05397 whole entry, looked up): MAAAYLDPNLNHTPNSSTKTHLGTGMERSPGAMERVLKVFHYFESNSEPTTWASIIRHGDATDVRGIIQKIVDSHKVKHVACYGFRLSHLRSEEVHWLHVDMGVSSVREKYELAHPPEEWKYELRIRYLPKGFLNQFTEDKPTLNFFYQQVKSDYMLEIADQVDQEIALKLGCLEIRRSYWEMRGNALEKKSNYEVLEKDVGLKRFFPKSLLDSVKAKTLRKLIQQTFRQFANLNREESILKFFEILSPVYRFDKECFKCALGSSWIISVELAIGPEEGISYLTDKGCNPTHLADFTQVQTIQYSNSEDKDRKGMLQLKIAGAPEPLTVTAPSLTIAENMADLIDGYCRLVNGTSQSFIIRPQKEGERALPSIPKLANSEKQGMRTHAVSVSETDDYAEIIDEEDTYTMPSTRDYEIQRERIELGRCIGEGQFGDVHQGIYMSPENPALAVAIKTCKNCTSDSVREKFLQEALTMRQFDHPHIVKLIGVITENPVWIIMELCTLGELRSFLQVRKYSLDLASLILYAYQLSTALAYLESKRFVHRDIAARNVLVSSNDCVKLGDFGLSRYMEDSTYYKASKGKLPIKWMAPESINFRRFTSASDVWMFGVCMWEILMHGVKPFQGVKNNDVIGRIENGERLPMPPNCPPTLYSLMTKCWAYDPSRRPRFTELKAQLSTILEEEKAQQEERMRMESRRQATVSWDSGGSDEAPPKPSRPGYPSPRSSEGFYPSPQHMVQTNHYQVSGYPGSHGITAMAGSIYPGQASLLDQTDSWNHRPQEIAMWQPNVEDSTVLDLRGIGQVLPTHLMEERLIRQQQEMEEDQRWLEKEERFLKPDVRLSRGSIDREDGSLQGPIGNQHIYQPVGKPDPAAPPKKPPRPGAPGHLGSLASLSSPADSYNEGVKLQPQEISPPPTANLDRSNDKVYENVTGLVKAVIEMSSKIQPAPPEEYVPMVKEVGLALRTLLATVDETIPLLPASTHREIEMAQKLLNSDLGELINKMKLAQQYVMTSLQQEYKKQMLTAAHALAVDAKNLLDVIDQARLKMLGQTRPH

[12] = test system: Fibrinogen (Alexa647-labelled); assay: Alexa647-fibrinogen binding to printed small molecules – biochemical, small-molecule microarray, 635/667 nm fluorescence, artefact control for SMM control-protein annotation, profiling panel (AID 1131); conditions: fibrinogen-A647 binding fluorescence, higher = more signal;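 further: z-score merges 667 nm fluorescence with per-spot signal-to-noise over triplicate slides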
[13] = molecular target: Follistatin (Homo sapiens) (UniProt P19883); assay: FST protein binding to printed compounds – biochemical, small-molecule microarray, 635/667 nm fluorescence, primary screen (AID 1132); conditions: 635 nm fluorescence, higher = more signal
Chain of Follistatin (Homo sapiens) (P19883 whole entry, looked up): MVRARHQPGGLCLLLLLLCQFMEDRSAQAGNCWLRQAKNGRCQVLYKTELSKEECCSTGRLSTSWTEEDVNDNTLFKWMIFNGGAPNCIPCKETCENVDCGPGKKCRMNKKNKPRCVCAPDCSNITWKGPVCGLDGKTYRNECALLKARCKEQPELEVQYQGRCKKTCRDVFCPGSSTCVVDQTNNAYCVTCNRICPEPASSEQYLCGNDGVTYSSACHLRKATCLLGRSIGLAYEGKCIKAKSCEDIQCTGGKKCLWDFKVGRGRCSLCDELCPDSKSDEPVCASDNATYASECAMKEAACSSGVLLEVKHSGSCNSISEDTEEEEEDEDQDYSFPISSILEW

[14] = molecular target: Fibroblast growth factor 2 (Homo sapiens) (UniProt P09038); assay: basic fibroblast growth factor binding to printed compounds – biochemical, small-molecule microarray, 635/667 nm fluorescence, primary screen (AID 1133); conditions: FGF2, fluorescence 635/667, higher = more signal
Chain of Fibroblast growth factor 2 (Homo sapiens) (P09038 whole entry, looked up): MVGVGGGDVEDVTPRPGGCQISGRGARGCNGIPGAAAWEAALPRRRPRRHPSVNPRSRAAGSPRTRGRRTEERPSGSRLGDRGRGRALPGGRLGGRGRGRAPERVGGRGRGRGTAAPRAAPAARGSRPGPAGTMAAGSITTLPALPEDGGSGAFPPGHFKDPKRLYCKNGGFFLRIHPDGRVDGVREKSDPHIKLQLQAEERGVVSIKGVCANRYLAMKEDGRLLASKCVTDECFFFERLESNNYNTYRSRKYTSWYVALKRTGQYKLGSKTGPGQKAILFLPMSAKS

[15] = JC-1 mitochondrial potential readout, lung cancer cells – cell-based, A549, JC-1 fluorescence, basal, 24 h, 100 nL, profiling panel (AID 1138); conditions: higher = more signal;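 further: A549 lung adenocarcinoma cells under basal conditions with no added stimulus; test concentration not given here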
Lefty1 = Lefty1 protein binding to printed compounds – biochemical, small-molecule microarray, 635/667 nm fluorescence, primary screen (AID 1139); conditions: fluorescence 635/667, higher = more signal
[16] = test system: wheat germ agglutinin (Triticum aestivum), Alexa647-labelled; assay: Alexa647-WGA lectin binding to printed small molecules – biochemical, small-molecule microarray, 635/667 nm fluorescence, artefact control for SMM control-protein annotation, profiling panel (AID 1140); conditions: WGA-A647 binding, 635 nm fluorescence, higher = more signal;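 further: score merges 667 nm feature emission with signal to noise over triplicate slides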
[17] = molecular target: Luciferin 4-monooxygenase (Photinus pyralis) (UniProt P08659); assay: inhibition of purified Photinus pyralis luciferase – biochemical, luminescence, purified enzyme, 2006 set, primary screen (AID 1141); conditions: purified firefly luciferase, SteadyGlo luminescence, 30 min; higher = more signal, called active from +8 up or from −8 down;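 further: cell-free assay with purified firefly luciferase at 100 ng per well in PBS; test concentration not given here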
Chain of Luciferin 4-monooxygenase (Photinus pyralis) (P08659 whole entry, looked up): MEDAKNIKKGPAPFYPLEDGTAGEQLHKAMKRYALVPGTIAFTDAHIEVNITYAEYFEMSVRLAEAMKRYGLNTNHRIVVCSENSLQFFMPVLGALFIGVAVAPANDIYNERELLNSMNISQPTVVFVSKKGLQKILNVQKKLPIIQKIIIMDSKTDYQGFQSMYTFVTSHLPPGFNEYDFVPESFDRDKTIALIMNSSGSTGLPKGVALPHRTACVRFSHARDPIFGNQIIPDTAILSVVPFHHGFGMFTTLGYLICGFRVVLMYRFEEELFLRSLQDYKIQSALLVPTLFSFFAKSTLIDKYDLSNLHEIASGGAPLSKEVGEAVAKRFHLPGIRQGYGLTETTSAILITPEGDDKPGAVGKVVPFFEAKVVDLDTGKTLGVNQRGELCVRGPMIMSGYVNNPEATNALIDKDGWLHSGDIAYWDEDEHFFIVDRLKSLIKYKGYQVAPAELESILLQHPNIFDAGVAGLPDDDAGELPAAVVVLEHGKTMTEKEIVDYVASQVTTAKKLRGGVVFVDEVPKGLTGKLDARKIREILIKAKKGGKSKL

Structure (SMILES) | composite z-score (Albumin (Bos taurus)) | composite Z-score [1] | composite z-score [2] | composite z-score [3] | composite z-score [4] | composite z-score [5] | composite z-score [6] | composite z-score (Sam68 (KHDRBS1)) | composite z-score [7] | composite z-score [8] | composite z-score [9] | composite z-score [10] | composite z-score [11] | composite z-score [12] | composite z-score [13] | composite z-score [14] | z-score [15] | composite z-score (Lefty1) | composite z-score [16] | z-score [17]
CO[C@@H]1COC(=O)CC=C[C@H](C)[C@H](OC)COC(=O)[C@H](C)NC(=O)CC=C[C@H]1C | -0.837 | 1.11 (inactive) | -0.0043 | -0.118 | -0.481 | -0.448 | -0.134 | 0.786 | 0.896 | -1.76 | -0.347 | -1.35 | -0.289 | -0.394 | 1.41 | 0.628 | 0.239 | 1.64 | -0.54 | -0.304 (inactive)
CC(C)(C)N1C(=O)[C@H]2[C@H]3[C@H](O)[C@H](O)CC(=O)[C@H]3CC[C@H]2C1=O | 0.472 | 0.403 (inactive) | -0.0581 | -0.155 | 0.0658 | 0.165 | 0.206 | 0.892 | 0.357 | 0.673 | 0.875 | 0.496 | -0.246 | 0.584 | 0.558 | 0.399 | -0.714 | 0.407 | 0.0902 | 0.206 (inactive)
CC(C)=CCCC(C)=CCON=C1C[C@@H](O)[C@@H](O)[C@@H]2[C@@H]3C(=O)N(c4ccc(F)cc4F)C(=O)[C@@H]3CC[C@@H]12 | 0.572 | 0.262 (inactive) | 0.0459 | -0.14 | 0.29 | -0.217 | 0.233 | 0.51 | 1.38 | 0.339 | 0.0658 | -0.167 | 0.121 | 0.89 | 1.04 | 0.393 | -0.913 | 1.27 | 1.06 | 1.03 (inactive)
COC(=O)[C@@H]1CC[C@H](C)[C@@H](c2ccc(C)cc2)N1C(=O)c1ccc(C=NOCC[C@@H]2C=C[C@H](OC(C)=O)[C@@H](COC(C)=O)O2)cc1 | -0.129 | -0.2 (inactive) | 0.088 | -0.1 | -0.0127 | 0.148 | -0.552 | 0.926 | 0.772 | 0.658 | 2.68 | 0.895 | -0.125 | 0.316 | 0.47 | 0.614 | -0.512 | 0.605 | 0.175 | 0.963 (inactive)
CCOC(=O)CCN1C(=O)[C@H]2[C@H]3[C@H](O)[C@H](O)CC(=NNC(=O)OCc4ccccc4)[C@@H]3CC[C@H]2C1=O | 0.576 | 0.406 (inactive) | -0.0864 | -0.117 | 0.21 | -0.0034 | 0.32 | 1.19 | 0.393 | 1 | 0.553 | 0.687 | 0.538 | 0.986 | 0.937 | 0.55 | 0.319 | 0.699 | 0.304 | 0.195 (inactive)
CC(=O)OC[C@H]1O[C@@H](ON=C(C)CCN2CCCc3nc(C)c(C)cc32)[C@H](OC(C)=O)[C@@H](OC(C)=O)[C@@H]1OC(C)=O | 0.449 | 0.403 (inactive) | -0.0587 | -0.0695 | 0.155 | 0.678 | 0.16 | 1.13 | -0.144 | 1.03 | 0.269 | 1.15 | 0.36 | 0.602 | 0.881 | 0.664 | -1.13 | 0.889 | 0.476 | 0.788 (inactive)
CCOC(=O)[C@H](CC(C)C)NC(=O)CCC1CC(OC(=O)NCCc2ccc(F)cc2)CC2(CCCC(COC(=O)NCCC(C)C)O2)O1 (stereo not given in full) | 0.281 | -0.375 (inactive) | 0.128 | -0.177 | 0.269 | 0.596 | -0.14 | -0.163 | 0.301 | 0.816 | 1.79 | 0.0471 | 0.459 | 0.818 | 0.601 | 0.0263 | 0.427 | 0.304 | 0.421 | 0.403 (inactive)
CC(C)=CCCC(C)=CCON=C1C[C@@H](O)[C@@H](O)[C@@H]2[C@@H]3C(=O)N(C(C)(C)C)C(=O)[C@@H]3CC[C@H]12 | 0.161 | 1.26 (inactive) | 0.149 | -0.0846 | 0.0334 | 0.043 | 0.373 | 0.293 | 0.346 | 0.198 | -0.119 | 0.635 | -0.0868 | 0.199 | 0.329 | 0.248 | -0.0133 | 0.536 | -0.849 | 0.0533 (inactive)
CO[C@@H]1COC(=O)[C@@H](C)NC(=O)CC=C[C@@H](C)[C@H](NS(=O)(=O)c2ccc(C)cc2)COC(=O)[C@H](C)NC(=O)CC=C[C@H]1C | -1.05 | 1.05 (inactive) | -0.0647 | -0.184 | -0.333 | -0.634 | -0.192 | 0.643 | 1.16 | -1.05 | -0.0135 | -0.693 | -0.0691 | -0.965 | 0.848 | 0.0303 | 1.07 | 0.895 | -0.694 | -1.15 (inactive)
CC(CCN1CCc2nc(-c3ccccc3)c(-c3ccccc3)cc2C1)=NOC[C@@H](O)COCc1ccco1 | 0.148 | 0.0366 (inactive) | 0.062 | -0.153 | 0.0111 | 0.197 | -0.202 | 1.08 | 1.03 | 0.501 | 0.567 | 0.697 | 0.475 | 0.19 | 1.15 | 0.496 | 2 | 1.03 | 0.679 | -1.46 (inactive)
CON=C(C)CCC(=O)OC[C@H]1O[C@H](c2ccccc2)C=C[C@@H]1Oc1ccc(OC)cc1 | 0.443 | -0.222 (inactive) | -0.0687 | -0.146 | -0.185 | -0.0845 | 0.2 | -0.209 | 0.406 | 0.0078 | 1.25 | -0.623 | -0.0144 | -0.45 | 0.252 | 0.48 | 0.472 | 0.415 | -0.551 | 0.236 (inactive)
CC(C)C[C@H](NC(=O)CCC1CC(OC(=O)NCc2cccc3ccccc23)CC2(CCCC(COC(=O)NCc3ccccc3)O2)O1)C(=O)NCC(c1ccccc1)c1ccccc1 (stereo not given in full) | 0.163 | -0.0662 (inactive) | 0.0876 | -0.234 | 0.404 | 0.743 | 1.09 | 1.31 | 0.546 | 0.347 | 0.231 | 1.13 | 0.383 | 0.803 | 0.909 | 1.27 | 1.09 | 1.07 | 0.493 | 0.43 (inactive)
CCCNC(=O)OC[C@H]1O[C@H](c2ccccc2)C=C[C@@H]1Oc1ccc(OC)cc1 | 0.16 | 0.0414 (inactive) | -0.15 | -0.14 | 0.066 | 0.232 | 0.0186 | -0.573 | 0.062 | -0.316 | 0.98 | 0.0455 | -0.0038 | 0.25 | -0.143 | -0.179 | -0.388 | 0.212 | -0.114 | -0.533 (inactive)
